# Results from publication PMC9838217, “Structure of SALL4 zinc finger domain reveals link between AT-rich DNA binding and Okihiro syndrome”.
# Changes are numbered by the printed parent chain.
# Legend:
# [1] = target: T1, SALL4 ZFC4 R900W (HT-SELEX) (Mus musculus, UniProt Q8BX22 870-940, R900W); assay: HT-SELEX; high values mean tight binding; conditions: protein: recombinant; vector His6-GST; dsDNA, one strand shown
# T1 sequence: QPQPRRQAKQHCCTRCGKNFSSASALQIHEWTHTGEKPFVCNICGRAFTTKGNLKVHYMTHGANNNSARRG
# How it was run: (§1)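 Purified recombinant mouse SALL4 zinc finger cluster 4 (residues 870–940, 1 µg) was incubated with library DNA (1.5 µg first cycle, 200 ng later) in 100 µl buffer (10 mM Tris–HCl pH 7.5, 50 mM NaCl, poly(dI-dC), DTT) for 10 min at room temperature. Ni2+ bead-captured complexes were washed, PCR-amplified and reselected for up to 6 cycles, in triplicate, then MiSeq-sequenced and scanned for 6-mers. Binding signal is each canonical k-mer's read fraction as fold change versus the initial random library.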
# [2] = target: T2, SALL4 ZFC4 G921D (HT-SELEX) (Mus musculus, UniProt Q8BX22 870-940, G921D); assay: HT-SELEX; high values mean tight binding; conditions: protein: recombinant; vector His6-GST; dsDNA, one strand shown
# T2 sequence: T1 sequence with W31R, G52D
# How it was run: as §1
Sequence,binding signal [1],binding signal [2]
AAGGCG,0.265 ± 0.014 fold-change vs cycle 0,0.425 ± 0.0847 fold-change vs cycle 0
GCGTCC,0.152 ± 0.014 fold-change vs cycle 0,0.258 ± 0.0705 fold-change vs cycle 0
GCCGGA,0.106 ± 0.00682 fold-change vs cycle 0,0.224 ± 0.0644 fold-change vs cycle 0
GGGCTA,0.35 ± 0.0254 fold-change vs cycle 0,0.487 ± 0.0896 fold-change vs cycle 0
CAGCGA,0.275 ± 0.0083 fold-change vs cycle 0,0.404 ± 0.0764 fold-change vs cycle 0
CGCACA,0.229 ± 0.0112 fold-change vs cycle 0,0.353 ± 0.0588 fold-change vs cycle 0
CCCCGG,0.118 ± 0.0064 fold-change vs cycle 0,0.224 ± 0.0627 fold-change vs cycle 0
GGCACC,0.163 ± 0.0146 fold-change vs cycle 0,0.28 ± 0.0664 fold-change vs cycle 0
AAGCCG,0.241 ± 0.0209 fold-change vs cycle 0,0.357 ± 0.0555 fold-change vs cycle 0
GGCCAA,0.221 ± 0.00964 fold-change vs cycle 0,0.358 ± 0.0813 fold-change vs cycle 0
GATGCC,0.3346 ± 0.00318 fold-change vs cycle 0,0.49 ± 0.0663 fold-change vs cycle 0
CCGCGA,0.102 ± 0.00288 fold-change vs cycle 0,0.221 ± 0.0689 fold-change vs cycle 0
AGTCGC,0.244 ± 0.0172 fold-change vs cycle 0,0.386 ± 0.0654 fold-change vs cycle 0
CGGGGA,0.231 ± 0.0209 fold-change vs cycle 0,0.347 ± 0.093 fold-change vs cycle 0
GGCCCA,0.126 ± 0.00969 fold-change vs cycle 0,0.245 ± 0.0696 fold-change vs cycle 0
GGGCGA,0.127 ± 0.00943 fold-change vs cycle 0,0.251 ± 0.0728 fold-change vs cycle 0
AGCGCA,0.18 ± 0.00997 fold-change vs cycle 0,0.305 ± 0.097 fold-change vs cycle 0
GCCTCA,0.364 ± 0.0186 fold-change vs cycle 0,0.513 ± 0.0755 fold-change vs cycle 0
ACGCAC,0.27 ± 0.0299 fold-change vs cycle 0,0.404 ± 0.0719 fold-change vs cycle 0
CGGGAG,0.27 ± 0.0161 fold-change vs cycle 0,0.381 ± 0.0867 fold-change vs cycle 0
GCCAGC,0.102 ± 0.00774 fold-change vs cycle 0,0.211 ± 0.0594 fold-change vs cycle 0

Sequence,binding signal [1],binding signal [2]
ACCGCG,0.099 ± 0.00138 fold-change vs cycle 0,0.205 ± 0.0665 fold-change vs cycle 0
GGAATA,1.41 ± 0.0506 fold-change vs cycle 0,1.35 ± 0.0751 fold-change vs cycle 0
GCAGGC,0.124 ± 0.00995 fold-change vs cycle 0,0.24 ± 0.0592 fold-change vs cycle 0
CACAGC,0.324 ± 0.0122 fold-change vs cycle 0,0.442 ± 0.0707 fold-change vs cycle 0
CACGCG,0.116 ± 0.0104 fold-change vs cycle 0,0.214 ± 0.0541 fold-change vs cycle 0
GCACGC,0.0991 ± 0.0124 fold-change vs cycle 0,0.21 ± 0.063 fold-change vs cycle 0
GCCGCA,0.0591 ± 0.00535 fold-change vs cycle 0,0.149 ± 0.0608 fold-change vs cycle 0
CCACCG,0.209 ± 0.0206 fold-change vs cycle 0,0.322 ± 0.0675 fold-change vs cycle 0
GCAGCC,0.112 ± 0.0161 fold-change vs cycle 0,0.221 ± 0.0775 fold-change vs cycle 0
CGGGCA,0.116 ± 0.00794 fold-change vs cycle 0,0.223 ± 0.0617 fold-change vs cycle 0
AAGCGC,0.162 ± 0.0133 fold-change vs cycle 0,0.302 ± 0.0877 fold-change vs cycle 0
GACGCA,0.263 ± 0.0079 fold-change vs cycle 0,0.386 ± 0.0647 fold-change vs cycle 0
CGCAAC,0.251 ± 0.0146 fold-change vs cycle 0,0.378 ± 0.0552 fold-change vs cycle 0
ACGCTG,0.298 ± 0.0226 fold-change vs cycle 0,0.41 ± 0.058 fold-change vs cycle 0
CGACCG,0.146 ± 0.0139 fold-change vs cycle 0,0.263 ± 0.0799 fold-change vs cycle 0
GCGGCC,0.0274 ± 0.00551 fold-change vs cycle 0,0.107 ± 0.0539 fold-change vs cycle 0
AGCCGG,0.121 ± 0.00957 fold-change vs cycle 0,0.244 ± 0.0663 fold-change vs cycle 0
CACGGG,0.253 ± 0.0129 fold-change vs cycle 0,0.366 ± 0.0584 fold-change vs cycle 0
ACGCGG,0.111 ± 0.0165 fold-change vs cycle 0,0.205 ± 0.0613 fold-change vs cycle 0
GCGTAC,0.308 ± 0.00417 fold-change vs cycle 0,0.455 ± 0.0643 fold-change vs cycle 0
